BoNT-F LC inh: blocks Botulinum neurotoxin F light chain protease; Multiplex microsphere protease cleavage assay, flow cytometry; inhibition, % at 10 µM; hit rate 0.22% among 360,000; AID 588497; in the data active means inhibition above about 35%, passing the limit was not always enough; inconclusive means no clear call, values can overlap the other calls; further: plate controls were buffer without enzyme for full effect and enzyme alone for no effect
SSB-PriA inh: K. pneumoniae PriA-SSBct interaction inhibition; AlphaScreen SSBct-PriA binding, biotinylated peptide; inhibition, % at 33 µM; hit rate 0.6% among 430,000; AID 1272365; in the data active means inhibition mostly above about 37%, no sharp cut-off; inactive means mostly below about 20%;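 further: plate controls were negative control peptide for no effect and reference peptide for full effect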
Anthrax LF inh2: inhibitors of Bacillus anthracis lethal factor protease. multiplex microsphere protease cleavage assay, LF. inhibition, % at 10 µM. hit rate 0.12% among 360,000. AID 588501; further: plate controls were buffer without enzyme for full effect and enzyme alone for no effect
Autofluor counter: compound fluorescence in toxin protease inhibitor counterscreen. compound autofluorescence counterscreen, microsphere flow cytometry; hits give high values. fluorescence intensity (concentration not given with the values). hit rate 3.1% among 360,000. AID 624483; in the data active means fluorescence intensity above about 16000; inconclusive means no clear call, values can overlap the other calls
BoNT-A LC inh2: blocks Botulinum neurotoxin A light chain protease | multiplex microsphere protease substrate cleavage, flow cytometry | inhibition, % at 10 µM | hit rate 0.17% among 360,000 | AID 588499; further: plate controls were buffer without enzyme for full effect and enzyme alone for no effect
Active calls of the source: *; ? = inconclusive; · = no result given. This is a sample that favours compounds with a hit; in the whole collection about 3.1% have one here. Unless noted, no stated cut-off is given here; in the data, active means inhibition above about 30%; inconclusive means no clear call, values can overlap the other calls; inactive means below that.

SMILES	BoNT-F LC inh	SSB-PriA inh	Anthrax LF inh2	Autofluor counter	BoNT-A LC inh2
Cc1cccc(OCc2nnc(SCC(=O)N3CCc4ccccc43)n2C)c1	-1.1	11.2	-1.9	24057*	-3.1
CC(=CC(=O)c1ccccc1)NCc1ccc(F)cc1	·	-20.2	·	·	·
O=C(OCC#CCSc1nc2ccccc2o1)c1ccco1	2.5	-22.1	-9.7	22148*	?
CCOc1ccc2nc(NC(C)=O)sc2c1	·	-6.0	·	·	·
Cc1noc(C)c1CSCC(=O)N1CCN(c2ccc(F)cc2)CC1	-2.4	-4.6	-3.2	16984*	-0.4
COCCn1cc(NC(=O)Nc2cc(C)ccc2OC)c2ccccc21	·	37.0*	·	·	·
Cc1onc(-c2c(F)cccc2Cl)c1C(=O)Nc1cccc2nsnc12	1.0	-55.6	-1.0	22508*	1.3
O=C(C[n+]1cc(Br)cc2ccccc21)c1ccc(Br)cc1	-1.2	6.8	45.3*	6312	120.0*
CCC(C)(NS(=O)(=O)OCC(Cl)(Cl)Cl)c1ccccc1 (stereo not drawn)	·	-21.1	·	·	·
CCOc1cc(-c2ccc(N)c(OCC)c2)ccc1N	-34.5	69.9*	-3.3	4224	-0.1
CCCCCC1CC(CC(=O)O)C(=O)O1 (stereo not drawn)	-4.4	-19.6	-3.4	3926	-0.6
CSc1cccc(NC(=O)Cn2nc(SC)c(-c3nc(-c4ccc5c(c4)OCO5)no3)c2N)c1	·	6.0	·	·	·
Cn1c(=O)c2c(nc(CN3CCC(Cc4ccccc4)CC3)n2CCN2CCOCC2)n(C)c1=O	-2.7	-13.9	-2.8	27251*	-1.7
c1ccc(C2=Nn3c(nnc3-c3ccncc3)SC2)cc1	1.7	-3.9	-1.6	2683	0.3
O=C(Nc1ccc(Nc2ccccc2)cc1)c1ccc(Cl)c([N+](=O)[O-])c1	?	52.1*	-2.6	3416	3.4
Cc1ccc(/C(N)=N/OC(=O)/C=C/c2ccccc2)cc1	12.0	·	0.4	4322	0.0
Cc1ccccc1NC(=S)N(Cc1ccccn1)Cc1ccccc1Cl	-2.8	-9.5	1.9	3853	0.4
Cc1cccc2cc(C#N)c(NCc3ccccc3)nc12	-7.4	-2.3	-3.5	4497	4.2
COc1ccc(CCN2CC(C(=O)NCc3ccco3)CC2=O)cc1OC (stereo not drawn)	-0.1	-13.8	-3.7	16739*	-0.2
Cn1nc(-c2ccc(F)cc2)cc1C(=O)Nc1ccccc1Cc1nc(-c2ccco2)no1	·	8.0	·	·	·
O=c1cc(N2CCN(c3ccccc3)CC2)[nH]c(=O)n1-c1ccccc1Cl	-6.4	-12.0	-2.3	21259*	-3.9
Cc1cc(C(=O)Nc2ccc3nc(N4CCN(C)CC4)sc3c2)no1	·	-9.0	·	·	·
COc1ccc(C2=NOC3(CC(=O)N(c4ccc(C)cc4)C3=O)C2)c(OC)c1 (stereo not drawn)	2.7	-15.5	1.3	22248*	2.5
Cc1csc(NC(=O)CCn2cnc3c(cnn3-c3ccc(F)cc3)c2=O)n1	·	-4.0	·	·	·
COC(=O)c1ccccc1NC(=O)CN1C(=O)c2ccccc2C1=O	·	-6.3	·	·	·
SMILES	BoNT-F LC inh	SSB-PriA inh	Anthrax LF inh2	Autofluor counter	BoNT-A LC inh2
CCN(CC)C(=O)c1ccc(NS(=O)(=O)c2ccccc2)cc1	5.6	8.4	1.9	3742	0.9
O=C(CN1CCCc2ccccc21)NC(=O)NCc1ccccc1	-5.7	-2.8	-0.1	4999	-0.3
CCc1ccc(S(=O)(=O)Nc2ccc3c(c2)CN(C(=O)C(C)C)CC3)s1	·	-2.0	·	·	·
COc1ccc(N(CC(=O)Nc2ccc(F)c(Cl)c2)S(=O)(=O)c2c(C)noc2C)cc1	0.1	-6.1	-4.3	16336*	0.3
COc1cc(C2=NOC(C(=O)N3CCOCC3)C2)cc(OC)c1OC (stereo not drawn)	-6.0	-10.7	-2.2	24903*	?
Cc1ccc(CNCC(O)(c2ccc(F)cc2)c2ccc(F)cc2)cc1	-12.8	-25.8	-8.0	22638*	?
O=S(=O)(c1ccccc1)C1CC2CCC(C1)N2S(=O)(=O)c1ccccc1Cl (stereo not drawn)	·	-1.0	·	·	·
COC(=O)c1c(NS(=O)(=O)c2cccs2)sc2c1CCCC2	-7.0	4.9	-4.9	25083*	-4.0
CCc1cccc(C)c1N(C(=O)Cn1c(CO)nc2ccccc21)[C@@H](C)COC	·	-4.0	·	·	·
O=C(COc1ccc2ccccc2c1Br)Nc1ncn[nH]1	4.4	-10.2	-6.1	21352*	3.8
N=C(N)Sc1c(-c2ccccc2)[nH]c2ccccc12	·	37.0*	·	·	·
CC1=C(C(=O)OC(C)C)C(c2cccc(F)c2)n2ncnc2N1 (stereo not drawn)	-2.8	-5.6	4.1	6449	-0.9
COc1cc(NC(=S)NCCc2c[nH]c3ccccc23)c(OC)cc1Cl	-10.0	9.5	-4.1	2060	-0.5

Screening results deposited in PubChem by several laboratories.
